Bioassay records deposited in PubChem BioAssay by several laboratories.
This is a sample that favours compounds with a hit; in the whole collection about 4.5% have one here.
SKKanGAS inh – inhibitors of SKKanGAS S. pyogenes growth in kanamycin (SK-promoter or general growth effect); BacTiter-Glo, 6 h; inhibition, % at 7.5 µM; 1.3% of 300,000 active;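 active means mean replicate score, as percent of positive control median, at least 50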;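 further: strain carries kanamycin resistance gene driven by streptokinase promoter and grows in 40 µg/ml kanamycin; loss of luminescence reflects streptokinase promoter inhibition or plain growth inhibition; 0% = median of DMSO wells and 100% = positive control at its reference dose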
tim23-1 inh – tim23-1 yeast growth inhibition; S. cerevisiae tim23-1 growth, BacTiter-Glo luminescence, 24 h; inhibition, % at 20 µM; 1.3% of 330,000 active;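 active means growth inhibition of the mutant yeast at or above 50%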;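 further: temperature-sensitive mutant grown at 25 °C; plate controls were DMSO-treated mutant yeast for no effect and medium wells lacking yeast for full effect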
PfHsp90 yeast 2 – growth inhibition of yeast expressing Plasmodium Hsp90. 0.32% of 310,000 active. AID 504621. S. cerevisiae expressing PfHsp90, BacTiter-Glo ATP, 48 h; yeast lacking PDR1 and PDR3 efflux regulators. inhibition, % at 9.4 µM;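 active means every replicate shows inhibition above about 80%, whatever the replicate mean, limit read from the data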;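 further: 0% = DMSO neutral controls and 100% = 20 µM radicicol positive controls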
TIM10 inh – growth inhibitors of TIM10 yeast strain. S. cerevisiae TIM10 strain growth, BacTiter-Glo luminescence, 24 h. inhibition, % at 10 µM. 1.4% of 330,000 active;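 active means inhibition of 40% or more at the single tested concentration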;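 further: wild-type TIM10 isogenic control strain grown at permissive 25 °C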
tim10-1 inh – growth inhibitors of tim10-1 mutant yeast; 2.2% of 330,000 active; inhibition, % at 20 µM; AID 463190; S. cerevisiae tim10-1 ts strain growth, BacTiter-Glo, 24 h;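 active means inhibition of at least 40%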;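 further: mutant grown at 25 °C; 0% = DMSO wells with yeast and 100% = wells holding no yeast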
NLRP3 yeast inh – inhibitors of NALP3 inflammasome in yeast. Yeast reconstituted NLRP3/ASC/caspase-1, beta-gal luminescence, 24 h. inhibition, % at 10 µM. 0.39% of 330,000 active. AID 2825;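 active means inhibition of 50% or more; inactive means inhibition below 50%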;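 further: plate controls were induced DMSO wells for no effect and uninduced yeast grown without galactose for full effect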
* = called active by the depositor; · = not tested or not shown.

SMILES	SKKanGAS inh	tim23-1 inh	PfHsp90 yeast 2	TIM10 inh	tim10-1 inh	NLRP3 yeast inh
Nc1ccccc1C#CC(=O)c1ccccc1	-4	-62	114*	24	-23	-50
O=[N+]([O-])c1ccc(/C=N/Nc2nc(-c3ccccc3)c3cc(Br)ccc3n2)o1	95*	19	-45	28	-17	44
COc1ccc(N2C(=O)CC(N3CCC(O)(c4ccc(Br)cc4)CC3)C2=O)cc1 (stereo not given)	2	5	·	-4	25	12
O=C(Nc1cc(Cl)ccc1O)c1cc2n(n1)C(C(F)(F)F)CC(c1ccc3c(c1)OCO3)N2 (stereo not given)	101*	-3	-50	-4	8	17
COc1ccc(CCN2CC(C(=O)OCC(=O)N(C)CC(=O)Nc3ccccc3Cl)CC2=O)cc1OC (stereo not given)	·	·	17	·	·	·
Cc1nc(=S)c2c([nH]1)-c1ccccc1CC21CCCCC1	100*	16	10	20	23	7
O=C1CN(/N=C/c2ccc([N+](=O)[O-])o2)C(=O)N1	84*	-2	·	8	5	14
CC1CCN(S(=O)(=O)c2nnc(NC(=O)COc3ccccc3)s2)CC1	6	8	1	4	6	6
COc1ccc(CNC(=O)CCC(=O)Nc2nnc(C(F)(F)F)s2)cc1	-7	9	9	6	15	0
COc1ccc(CN2C(=O)c3ccccc3C(/C=N\OCc3ccc(C)cc3)C2=O)cc1 (stereo not given)	106*	34	·	16	11	21
Oc1c(C(Nc2ccccn2)c2ccccn2)ccc2cccnc12 (stereo not given)	72*	37	4	22	32	4
Cc1nn2c(COc3ccc(NC(=O)C(C)C)cc3)nnc2c2ccccc12	102*	6	5	9	5	-14
CN(C)c1ccc(/C=C(/NC(=O)c2ccccc2)C(=O)NCCCn2ccnc2)cc1	0	-10	-7	0	-23	2
CCOC(=O)c1sc(N2C(=O)C(O)=C(C(=O)c3ccco3)C2c2cccc(Cl)c2)nc1C (stereo not given)	63*	19	31	-15	11	-4
CCN1CCN(c2nc3sc4c(c3c3ncnn23)CC(C)CC4)CC1 (stereo not given)	11	24	-2	12	21	-3
CCCNC(=S)NC1CC2CCCC(C1)N2Cc1ccc(F)cc1 (stereo not given)	2	-6	5	-13	-15	13
CCN(C(=O)COC(=O)CCc1ccc(OC)cc1)c1c(N)n(Cc2ccccc2)c(=O)[nH]c1=O	·	-1	-10	0	-11	10
CCC1CCCCN1CCCNC(=O)C1CCC(CNS(=O)(=O)c2c(C)cc(C)cc2C)CC1 (stereo not given)	-3	0	7	-9	-6	-7
CC(=O)Nc1ccc(NC(=O)C(C)OC(=O)CSc2ccc(Br)cc2C)cc1 (stereo not given)	-2	-2	-14	2	4	-1
CC(C)(C)c1ccccc1OCC(=O)NCCC(=O)O	-8	-4	-15	5	8	4
O=C(NN1C(=O)/C(=C/c2ccc(O)c([N+](=O)[O-])c2)SC1=S)c1ccccc1Cl	2	1	104*	-74	-14	42
O=C(Cc1cccc(NC(=O)C2CCN(C(=O)C3CCCC3)CC2)c1)Nc1cccc(C(=O)N2CCCCC2)c1	·	·	-1	·	·	·
O=C(O)c1cccc(-c2ccc(/C=N/NC(=O)C3COc4ccccc4O3)o2)c1 (stereo not given)	·	16	-22	-5	-4	15
Cc1ccnc(NC(c2ccsc2)c2ccc3ccc(C)nc3c2O)c1 (stereo not given)	93*	16	12	1	-27	39
O=C(NCc1ccccc1F)c1cccs1	1	0	1	-29	8	16
SMILES	SKKanGAS inh	tim23-1 inh	PfHsp90 yeast 2	TIM10 inh	tim10-1 inh	NLRP3 yeast inh
CC(C)c1nc(NCc2ccccc2)c(C#N)c2c1CCCC2	79*	-1	22	-6	19	3
O=C(C[C@@H]1C/C=C\C[C@@H](NC(=O)OCC2c3ccccc3-c3ccccc32)C(=O)OCCNC1=O)N[C@@H](CO)Cc1ccccc1	·	-1	4	1	-1	4
C[C@]12CC[C@@H]3c4ccc(O)cc4CC[C@H]3[C@@H]1CCC2=O	-2	3	-5	-56	-7	37
O=C(Nc1cccc(F)c1)NC1CCN(Cc2ccccc2)CC1	7	8	5	-3	4	18
Cc1cc(CC(C)C)n(-c2nc3ccccc3c(=O)n2OCC(=O)N(C)C)n1	·	18	-2	5	15	2
O=C(COn1nnc2ccc(C(F)(F)F)cc21)Nc1nnc(-c2ccccc2)o1	91*	4	-40	-8	-3	-5
Cc1ccc(S(=O)(=O)N2CCN(C(=O)CN(Cc3ccco3)Cc3cccs3)CC2)cc1	·	·	12	·	·	·
